# Experimental data reported in the supplement of paper PMC6555819.
# Columns and labels:
# Assay in all cases: PBM binding z-score (relative to random genomic background probes); higher = stronger binding; sequences stand for … in GC…GCGATTGACAGCGTAGAATGAAGG
# [1] = test system: RARb homodimer (NR concentration 270 nM)
# How it was run: (§1)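 Custom Agilent 4×180K protein-binding microarrays carried double-stranded probes, each with a 34-nt variable region. These regions held direct-repeat seeds, single-nucleotide variants, half-site ablations and random human genomic background sequences. Ligand-free nuclear receptor dimers were incubated on the arrays for 1 h, antibodies against each partner (one per run) detected binding, and scanned fluorescence was regression-normalized. Binding z-scores take the random background probes as reference.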
# [2] = test system: RARg:RXRa (NR concentration 270 nM, RXRa partner concentration 90 nM)
# How it was run: as §1
# [3] = test system: RARg homodimer (NR concentration 270 nM)
# How it was run: as §1
# [4] = test system: RXRa DBDmut IVT, anti-RXR (DBD mutation: RXRa K156A/R161A, NR concentration 90 nM)
# How it was run: as §1
# [5] = test system: RXRa homodimer (NR concentration 180 nM)
# How it was run: as §1
# [6] = test system: THRa:RXRa (NR concentration 90 nM, RXRa partner concentration 90 nM)
# How it was run: as §1
# [7] = test system: THRa homodimer (NR concentration 90 nM)
# How it was run: as §1
# [8] = test system: VDR homodimer (NR concentration 270 nM)
# How it was run: as §1
Sequence,PBM binding z-score [1],PBM binding z-score [2],PBM binding z-score [3],PBM binding z-score [4],PBM binding z-score [5],PBM binding z-score [6],PBM binding z-score [7],PBM binding z-score [8]
CGAACGAGGGCATGAGTTGAAAGCAAATGCCGAT,0.836,1.52,1.57,2.22,1.19,1.37,-0.313,1.57
CCTCGGAGGACAGAAGGTCAGAGCTGTCCGCTTT,3.43,3.39,2.55,0.0371,1.89,2.22,-0.0461,-0.131
TTACCATGGTGAGCTGAGGTCGTTGATCCAACTC,0.61,0.0619,-0.479,-0.0297,0.594,2.81,1.14,1.7
CCTAGCAGGCCAATCTCGGTCACTCAAGGCTTGA,1.46,0.504,1.24,0.398,-0.123,1.92,-0.183,-0.29
CCTCGGAGGCCAACAGGAGGTCAGAGCTGCCAGA,3.63,4.76,3.41,-0.221,2.34,2.41,0.431,0.821
TCTTGTAGATCCGCAGGTTAAGAAAGCTGGCCAA,-0.00283,-0.252,-0.631,0.638,0.152,0.0319,-0.513,-0.38
AGAATGAGGTTACCAAAGATCAGGGAGACGCTTG,0.689,2.21,1.8,1.28,2.77,2.86,0.711,0.443
CTCGAAAGGTCGTGCCCAGGTGAGTATACCAAAC,2.89,5.31,3.78,1.72,5.09,3.87,0.947,1.31
ATCTCTAGGTTACAAGTTCAGTGAAAGAGAGGAC,2.77,2.81,2.37,1.65,1.76,2.02,1.48,2.9
GCGAATGGGGCATCAGCAGGTTACCATAACTTAA,0.462,0.664,0.351,0.119,0.257,0.795,0.03,-0.224
GATACAGGGACAGCTAGAGGCCAGAGTATGGAAA,0.97,0.522,1.01,-0.496,0.185,0.508,0.191,-0.0729
CCAGAGAGGTGAGAAGGTAACTCAGCCTCGATTA,1.31,1.52,1.22,0.0821,1.05,1.19,0.396,0.477
CGAACTAGGTCAGAACCGGACAGTGAAGGATGAT,1.76,2.4,3.3,0.258,1.12,1.72,0.00608,-0.191
CCTACTGGCCCACGAAAGGTCATTGATTCAGTGA,4.47,4.32,3.95,0.693,4.79,3.02,1.16,2.69
CCTACTGGGCCAAAATGGTCATTGATGCCGATAA,0.177,0.104,0.0823,-0.811,-0.05,-0.37,-0.637,-0.747
GCTAGTTGGTCCGTAAAAGGTCACACACCGGTCG,5,5.04,4.7,0.491,5.6,3.5,1.82,1.94
CCTACTGGCCCAAAGGTCATTGATTCCAATGCTC,4.89,4.89,4.36,1.06,5.05,3.3,0.916,2.14
CCAACTAGGTCAAGAGGTCAAAGTCCGCTTCCCG,5.51,8.12,7.31,2.99,8.12,4.24,2.47,4.94
TCTGCTAGGTCAACGATGGTTAGCTAATCTGCTA,2.99,3.97,5.29,1.1,2.75,2.9,0.466,-0.391
CGTCCAAGGTCAAAGGTCAGTGTAGAGATGACGG,5.37,8.64,8.04,3.99,10.1,4.77,2.77,3.86
ATTAGCAGGCCAAGGGTCACTCAAGATTAGTCCG,3.64,4.22,3.71,0.43,4.3,2.7,0.321,0.941
CCTACTGGGCCACGAAAGGTCATTGAATCAGTGA,4.71,4.78,4.92,0.485,5.26,3.64,0.999,1.9
CGAACTAGCTCAGAACAGGACAGTGAAGGATGAT,-0.0575,-0.313,0.137,0.021,-0.191,-0.173,-0.29,-0.0975
TTACCAAGGTGAAATGTCGTTGATGCACGCCTTG,0.644,0.864,0.648,0.115,1.16,1.82,0.71,-0.183
TCTGGGAGGACACGAAGGTCAGAGCTTTCCAGAG,3.49,3.51,4.11,0.416,2.01,2.9,1.18,1.35
AATACAGGGTCATCGTTGGCCAGAGTACGCACAG,3.58,5.68,5.14,3.53,6.56,3.95,1.53,3.86
GTACCAAGGTGAATAGGTCTTTGATGAGTAGGCG,1.13,1.15,0.913,0.00774,0.832,1.3,0.641,0.178
CAAACTAGGTCACCGGAAGGTCAAAATCCGCATG,5.17,7.81,7.09,2.39,5.88,4.39,2.94,3.11
